From PubChem BioAssay
Luc counter: Counterscreen for Luciferase (Kinase-Glo TM) Inhibition; Luciferin 4-monooxygenase (Photuris pensylvanica), Q27757; Kinase-Glo luciferase, ATP luminescence, 8 min; Potency, µM (doses to about 38.3 µM), without a hit: top-dose activity change, negative = inhibition, actives largely listed as inhibitors; 0.28% of 200,000 active; AID 1379, 2008; active = well fitted curve in the direction sought with a large enough effect; inconclusive = small, poorly fitted or top-dose-only effect, or another doubt; inactive = no such curve, though single readings can be large; an effect the other way counts as inactive or inconclusive; also: nearly all actives have a fitted effect of over 60% in size
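Compounds were added to a substrate mix at pH 7.2 (50 mM imidazole, 10 uM ATP, within the enzyme's linear range), followed by Kinase-Glo detection reagent; luminescence was measured after 8 minutes at ambient temperature.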
Lamin A splicing: qHTS Assay for Modulators of Lamin A Splicing; HeLa LMNA splicing GFP/RFP minigene ratio, 48 h; Potency, µM (titrated, usually from 46.1 µM), without a hit: at the highest dose ratio change, negative = inhibition, usual class: inhibitors; 0.01% of 200,000 active; AID 1487, 2009; active = well fitted inhibition curve with a large enough effect in the signal ratio, with a control signal flat, not every such curve was filed as active; inconclusive = small, poorly fitted or top-dose-only effect, or effect the other way, or a change in a side signal; the % refers to the signal ratio
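S3 HeLa stable clones carrying a lamin A-EGFP splicing minigene plus DsRed2 were seeded at 600 cells/well in Opti-MEM with 2% FBS, pin-dosed and incubated 48 h at 37°C. Acumen cytometry (488 nm) gave the GFP/RFP total-intensity ratio.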
ALDH1A1 inh: qHTS Assay for Inhibitors of Aldehyde Dehydrogenase 1 (ALDH1A1); Aldehyde dehydrogenase 1A1 (Homo sapiens), P00352; Purified ALDH1A1, NADH fluorescence, propionaldehyde substrate; Potency, µM (top dose mostly 75.3 µM), without a hit: at the highest dose activity, negative = inhibition, usual class: inhibitors; 7.3% of 220,000 active;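 also: plate controls were no enzyme wells and a reference inhibitor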
Target sequence (P00352 whole entry, looked up): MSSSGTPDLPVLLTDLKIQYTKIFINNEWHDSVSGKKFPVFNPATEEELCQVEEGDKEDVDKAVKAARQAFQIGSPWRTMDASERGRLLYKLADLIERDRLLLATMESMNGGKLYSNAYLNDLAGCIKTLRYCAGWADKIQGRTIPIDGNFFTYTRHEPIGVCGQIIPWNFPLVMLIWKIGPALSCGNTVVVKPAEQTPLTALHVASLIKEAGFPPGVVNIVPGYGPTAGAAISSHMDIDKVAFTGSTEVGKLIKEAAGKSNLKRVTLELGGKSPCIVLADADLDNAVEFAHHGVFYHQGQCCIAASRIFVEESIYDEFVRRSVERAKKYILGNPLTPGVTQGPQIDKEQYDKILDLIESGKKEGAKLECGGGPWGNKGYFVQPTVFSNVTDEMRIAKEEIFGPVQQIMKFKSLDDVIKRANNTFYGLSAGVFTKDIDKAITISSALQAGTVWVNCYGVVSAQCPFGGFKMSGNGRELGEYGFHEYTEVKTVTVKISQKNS
HPGD block: qHTS Assay for Inhibitors of HPGD (15-Hydroxyprostaglandin Dehydrogenase); 15-hydroxyprostaglandin dehydrogenase [NAD(+)] (Homo sapiens), P15428; purified HPGD, NADH fluorescence kinetic, PGE2 substrate; Potency, µM, without a hit: at the top dose activity change, negative = inhibition, usual class: inhibitors; 4.3% of 150,000 active; AID 894, 2007
Target sequence (P15428 whole entry, looked up): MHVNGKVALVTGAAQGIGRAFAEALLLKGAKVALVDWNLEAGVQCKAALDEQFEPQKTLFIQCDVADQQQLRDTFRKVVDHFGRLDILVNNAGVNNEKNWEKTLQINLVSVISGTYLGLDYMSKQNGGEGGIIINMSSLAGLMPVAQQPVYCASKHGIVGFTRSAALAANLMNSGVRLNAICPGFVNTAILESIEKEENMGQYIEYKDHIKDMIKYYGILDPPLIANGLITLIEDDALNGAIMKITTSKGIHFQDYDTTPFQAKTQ
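NADH formation kinetics: reaction with 30 uM PGE2 and 1 mM NAD+ (final), 20 nM enzyme, Tris-HCl pH 8 with Tween 20, after 15 min compound preincubation at room temperature. Fluorescence change, last versus first of five reads.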
IMPase Li inh: qHTS Assay for Identifying the Cell-Membrane Permeable IMPase Inhibitors: Potentiation with Lithium | CHO-M1 cells, IP1 TR-FRET (IP-One), carbachol + lithium | Potency, µM (doses to about 59.4 µM), for the others: at the top dose activity, negative = IMPase inhibition, hits mostly inhibitors | 0.35% of 210,000 active; active = well fitted curve in the direction sought with a large enough effect; inconclusive = small, poorly fitted or top-dose-only effect, or another doubt; inactive = no such curve, though single readings can be large; an effect the other way counts as inactive or inconclusive;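 also: IP1 builds up when IMPase is blocked and the TR-FRET signal falls; plate controls were basal vehicle for no effect and high inhibitor control for full effect; nearly all actives have a fitted effect of over 50% in size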
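CHO cells stably expressing M1 receptor (2000/well) were cultured 16–30 h, then exposed to compounds with a small lithium addition for 30 min at 37C. IP1 was measured by TR-FRET competition; AC50 from Hill fits.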
Active calls of the source: *; u = inconclusive; x = no result shown; ! = a repeat was not active; [ ] = another dose, or the depositor's remark. An excerpt weighted towards active compounds, which were near 9% of everything screened. Unless noted, calls follow the shape of the dose curve; as a rule, active = well fitted inhibition curve with a large enough effect (not every such curve was filed as active); inconclusive = small, poorly fitted or top-dose-only effect, or another doubt; inactive = no such curve, though single readings can be large or run the other way. Unless noted, % is scaled to controls: 0 for no effect and ±100 for the full control effect; potency is read from the fitted curve at half-maximal effect.

SMILES | Luc counter | Lamin A splicing | ALDH1A1 inh | HPGD block | IMPase Li inh
O=Nc1ccc(NOC(=O)c2ccccc2Br)cc1 | u | -4.2% | 12.6µM* | 28.2µM* | 8.1%
Cc1ccccc1NS(=O)(=O)c1cc(C(=O)Nc2cccc([N+](=O)[O-])c2)ccc1C | -2.7% | u | 22.4µM* | -11.0% | 4.4%
C=CCN1C(=O)NC(c2ccccc2)(C(F)(F)F)S/C1=C(\C#N)c1nnc(N2CCOCC2)n1-c1ccccc1 (stereo not given) | -2.2% | -21.1% | u | -4.9% | 6.1%
O=C(c1ccc(CNc2c(NC3CCCCC3)c(=O)c2=O)cc1)N1CCc2ccccc21 | -0.9% | -0.6% | 2.5% | -18.3% | 10.9%[38.3 µM]
COc1cccc(-c2nnc3sc(-c4ccccc4)nn23)c1 | 2.9% | 1.3% | 4.5% | -24.8% | -6.3%[38.3 µM]
CCC(=O)Oc1ccc(C(=O)Nc2c[nH]c(=O)[nH]c2=O)cc1 | u | 1.2% | 4.1% | -18.7% | 7.6%
CCOC(=O)COc1ccc2c(=O)c(-c3ccccc3)coc2c1 | x | -12.4%[46 µM] | x | x | x
CCN1CCN(C(=O)C2CCN(S(=O)(=O)c3cccc4cccnc34)CC2)CC1 | -4.0% | 1.2% | 10.6% | -10.6% | 6.1%[38.3 µM]
CC(C)(C)C(=O)NC(NC(=O)C(C)(C)C)c1ccc([N+](=O)[O-])cc1 | 1.1% | 10.3% | 5.9% | -7.7% | 3.5%
Cc1ccccc1C(=O)NNC(=S)NC(=O)c1ccccc1 | 2.2% | u | 14.1µM* | -22.0% | 3.7%
CC(=O)N1CCN(c2ccc(NC(=O)C(C)Oc3ccc(Cl)cc3Cl)cc2)CC1 (stereo not given) | 5.1% | 9.4% | u | 20µM* | 66.5%[38.3 µM]
COc1ccc(N/N=C(/N=Nc2nc(C)cc(=O)[nH]2)c2ccccc2)cc1 | 8.91µM* | u | -8.4% | -14.4% | 62.9%[38.3 µM]
COc1ccc(Cc2noc(CN3CCNC(=O)CC3)n2)cc1OC | 1.8% | x | 7.0% | x | -4.4%
CCOc1cc(C(=O)CCC(=O)OCC(=O)N2c3ccccc3NC(=O)C2(C)C)ccc1O | 1.7% | 15.0% | 14.1µM* | -9.6% | 41.6%[38.3 µM]
CC(=O)Nc1ccc(S(=O)(=O)Oc2ccc3c(c2)C(C)=CC(C)(C)N3)cc1 | -1.0% | u | -8.5% | -28.2% | 12.5%
CN(C)C[C@H]1CCC[C@@H](CN(C)C)C1=O | -3.9%[7.66 µM] | x | -4.2%[13.5 µM] | -3.1% | 7.8%
CC(N)(C(=O)O)c1ccc(S(=O)(=O)O)cc1 (stereo not given) | x | x | u | x | -4.5%
NNc1cc(C(=O)O)ccc1Cl | x | 16.4%[46 µM] | 22.4µM* | x | x
CCOC(=O)c1sc(NS(=O)(=O)c2ccccc2)nc1C | -2.9% | 4.5% | -14.3% | -11.6% | 7.2%[38.3 µM]
COCCCNC(=O)c1ccc(NC(=O)N2CCCCc3ccccc32)cc1 | x | 1.5%[46 µM] | x | x | x
CCCc1cc(C(=O)NNC(=S)Nc2cccc(C)c2)cs1 | -3.9% | u | 10µM* | u | -2.3%
COc1ccc(CN(C(=O)c2ccco2)c2ccc(C)c(C)c2)cc1 | -5.7% | u | u | x | 17.0%
O=C(NC(=S)Nc1ccc2oc(-c3ccncc3)nc2c1)c1ccccc1F | -0.2% | x | u | x | 5.62µM*
Cc1cccc(NC(=O)CCS(=O)(=O)c2cccc3nsnc23)c1C | -0.5% | 1.0% | 25.1µM* | u | -1.9%[38.3 µM]
COc1ncnc2c1oc1nc(CC(C)C)c3c(c12)CC(C)(C)OC3 | -4.9% | -8.3% | 1µM* | -9.4% | 6.9%[38.3 µM]
SMILES | Luc counter | Lamin A splicing | ALDH1A1 inh | HPGD block | IMPase Li inh
Cc1cccc(NC(=O)c2cc(-c3ccccn3)nc3ccccc23)c1C | 0.8% | x | -0.6% | x | 4.5%
C/C(=C\C1CCCCC1)C(NC(=O)c1cccnc1)c1ccc(-c2ccccc2)cc1 (stereo not given) | -0.3% | x | -5.9% | -19.4% | -4.2%
CC(=O)c1ccc(NC(=O)NCc2ccc(F)cc2)cc1 | 2.2% | x | u | x | 0.5%
Cc1ccc(S(=O)(=O)N/N=C2/CCCCC2C2CCCCC2)cc1[N+](=O)[O-] (stereo not given) | 1.2% | -1.5% | 35.5µM* | -10.1% | 1.1%
COC(=O)c1c(-c2cccs2)csc1NC(=O)c1ccc(C(C)C)cc1 | x | -27.2%[46 µM] | x | x | x
COC(=O)[C@@H]1CCCN1C(=O)CCc1nnc(CCc2c[nH]c3ccccc23)o1 | -5.8% | x | -4.3% | x | -6.0%
Cc1ccc(C(=O)C(C)OC(=O)c2n[nH]c(=O)c3ccccc23)cc1 (stereo not given) | -0.5% | 3.5% | 16.0% | 14.1µM* | 5.1%[38.3 µM]
COC(=O)NC(/C(C(=O)OC)=C(\C)NCc1ccccc1)c1ccc2ccccc2c1 (stereo not given) | x | x | 3.55µM* | x | x
Cc1ccc(C(=O)NC(=S)Nc2ccc(NC(=O)c3cccs3)cc2)cc1[N+](=O)[O-] | 1.5% | -2.0% | 12.6µM* | -13.4% | 5.9%
O=C(CSc1nc2[nH]ncc2c(=O)n1-c1ccccc1)NCCc1ccccc1 | 4.5% | -1.3%[9.22 µM] | u | x | -0.2%
Cc1ccc(CNC(=O)CCCOc2cc(=O)n(C)c3ccccc23)o1 | 1.7% | -16.8% | 20µM* | -23.0% | 5.9%
Cn1cnnc1SCC(=O)Nc1ccc2nc(SCc3ccccc3)sc2c1 | 1.8% | 10.9% | 3.55µM* | u | 0.8%[38.3 µM]
COc1cc(NC(=O)c2nnn(Cc3ccc(SC)cc3)c2N)cc(OC)c1 | 2.3% | -1.8% | 7.94µM* | -14.0% | 9.7%[38.3 µM]
CCN(CC)S(=O)(=O)c1ccc(N2CCOCC2)c(NC(=O)CNCCc2ccccc2)c1 | x | x | 11.2µM* | x | x
Cc1csc(=N)n1CC(=O)N1CCc2ccccc21 | -3.3% | -0.9% | 25.1µM* | -4.2% | 6.4%[38.3 µM]
CC(=O)N1CCCc2cc(S(=O)(=O)NCCC3=CCCCC3)ccc21 | -1.9% | u | 1.78µM* | -11.0% | 18.2%
O=C(c1ccco1)[C@@H]1[C@@H]2C(=O)N(c3ccc(F)cc3)C(=O)[C@@H]2[C@H]2C=Cc3ccccc3N21 | -3.7% | u | u | -21.7% | -1.7%
CCC(=O)C(C(=O)OC)[C@H](CCc1ccccc1)NC(=O)OC (stereo not given in full) | 0.5% | x | 3.0% | -6.3% | 11.5%
Nc1c(C(=O)Nc2ccc(F)cc2)nnn1-c1cccc(C(F)(F)F)c1 | -1.0% | 10.1%[46 µM] | -8.8% | x | -4.1%
C[C@@H]1NC(=O)[C@@H](C)COC(=O)[C@H](C)NC(=O)[C@@H](C)COC1=O | x | x | 15.3%[13.5 µM] | x | x
O=C(C[n+]1cc(-c2ccccc2)n2c1CCC2)c1cccs1 | 4.5% | -26.6%[46 µM] | 4.4% | x | 13.0%
COc1ccc(S(=O)(=O)N(CCc2ccccc2)CC(=O)N/N=C/c2ccc3c(c2)OCO3)cc1 | -4.1% | u | u | 22.4µM* | 2.7%
Cc1ccc(Cl)cc1Nc1nc(-c2sc(NC(=O)c3ccccc3)nc2C)cs1 | -9.8% | 5.0% | 20µM* | u | 9.6%[38.3 µM]
O=C(O[C@@H]1Cc2c(O)cc(O)cc2OC1c1ccc(O)c(O)c1)c1cc(O)c(O)c(O)c1 (stereo not given in full) | -1.0% | -14.3% | -7.5% | -26.0% | -6.1%
CCC(C)[C@@H](NC(=O)OC(C)(C)C)c1nnc(S(=O)(=O)Cc2cccc(C)c2)o1 (stereo not given in full) | -4.7% | u | -3.9% | 14.1µM* | 6.7%[38.3 µM]
